Results filed as inconclusive are left out. Values without a mark were called inactive. Active and inactive are the calls of the source. Calls follow the shape of the dose curve; as a rule, active = well fitted cell-killing curve with a large enough effect; inconclusive = small, poorly fitted or top-dose-only effect, or effect the other way; inactive = no such curve, though single readings can be large or run the other way.
tested on: Tov-21-G; experiment: Confirmatory qHTS for gynecologic anti-cancer compounds from libraries of approved drugs and bioactive compounds; conditions: gynecologic cancer cell panel viability, ATPlite luminescence, 48 h; series mostly up to 57.7 µM; also: nearly all actives have a fitted effect of over 55% in size
Method in brief: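 Cells (1,000/well) plated 16 h, then exposed 48 h at 37 °C to 11 concentrations (1:3) from 57.5 uM to 0.977 nM. Viability by ATPlite luminescence after 15 min; IC50 derived, with HEK 293T used for selectivity index.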
% is scaled to controls: 0 for no effect and ±100 for the full control effect; potency is read from the fitted curve at half-maximal effect.

SMILES	Potency	activity change, negative = viability loss
CC(C)n1c(/C=C/[C@@H](O)C[C@@H](O)CC(=O)O)c(-c2ccc(F)cc2)c2ccccc21	inactive	
Nc1ccc(-c2ccc3ncc4ccc(=O)n(-c5cccc(C(F)(F)F)c5)c4c3c2)cn1	3.43 µM (active)	
CCc1nc(C(N)=O)c(Nc2ccc(N3CCC(N4CCN(C)CC4)CC3)c(OC)c2)nc1NC1CCOCC1	2.67 µM (active)	
CC(=O)O[C@H]1C(=O)[C@@]2(C)[C@H]([C@H](OC(=O)c3ccccc3)[C@]3(O)C[C@H](OC(=O)[C@H](O)[C@@H](NC(=O)c4ccccc4)c4ccccc4)C(C)=C1C3(C)C)[C@]1(OC(C)=O)CO[C@@H]1C[C@@H]2O		0.907% [at 11 µM]
O=C(CCCCCCC(=O)Nc1ccccc1)NO	4.85 µM (active)	
COc1cc2c(Nc3ccc(NC(=O)c4ccccc4)cc3)ncnc2cc1OCCCN1CCOCC1	19.3 µM (active)	
CC(C)C[C@H](NC(=O)[C@H](CCc1ccccc1)NC(=O)CN1CCOCC1)C(=O)N[C@@H](Cc1ccccc1)C(=O)N[C@@H](CC(C)C)C(=O)[C@@]1(C)CO1	2.17 µM (active)	
Cc1ccc(C(N)=O)cc1Nc1nccc(-c2cn(C(C)C)c3cnccc23)n1	9.68 µM (active)	
O=C1c2c(O)ccc(O)c2C(=O)c2c(NCCNCCO)ccc(NCCNCCO)c21	4.32 µM (active)	
NC(=O)Nc1cc(-c2cccc(F)c2)sc1C(=O)NC1CCCNC1 (stereo not drawn)	3.43 µM (active)	
Cc1ccc(C(=O)Nc2cccc(C(F)(F)F)c2)cc1-c1ccc2nc(NCCN3CCOCC3)ncc2c1	4.85 µM (active)	
CN[C@@H](C)C(=O)N[C@H]1CN(C(=O)CC(C)C)CC[C@H]2CC[C@@H](C(=O)NC(c3ccccc3)c3ccccc3)N2C1=O	21.7 µM (active)	
COC(C(=O)N1Cc2[nH]nc(NC(=O)c3ccc(N4CCN(C)CC4)cc3)c2C1)c1ccccc1 (stereo not drawn)	1.37 µM (active)	
Cc1c(NC(=O)OCC2COCCN2)cn2ncnc(Nc3ccc4c(cnn4Cc4cccc(F)c4)c3)c12 (stereo not drawn)	3.06 µM (active)	
CN(NC(=O)CC(=O)NN(C)C(=S)c1ccccc1)C(=S)c1ccccc1	0.153 µM (active)	
CCC1C(=O)N(C)c2cnc(Nc3ccc(C(=O)NC4CCN(C)CC4)cc3OC)nc2N1C1CCCC1 (stereo not drawn)	1.93 µM (active)	
Fc1cc(-c2cccc3ncc(-c4cnn(C5CCNCC5)c4)nc23)cc(F)c1CN1CCOCC1	12.2 µM (active)	
Cc1cc(Nc2cc(N3CCN(C)CC3)nc(/C=C/c3ccccc3)n2)n[nH]1	1.72 µM (active)	
